According to PubChem BioAssay (NCATS):
Values joined by “and” are separate entries in the source; they are usually repeats but may differ in a detail not shown here. Identical values can stand only once. Inconclusive results are not listed. A number with no mark means an inactive call. Active and inactive are the calls of the source. Calls follow the shape of the dose curve; as a rule, active = well fitted cell-killing curve with a large enough effect; inconclusive = small, poorly fitted or top-dose-only effect, or effect the other way; inactive = no such curve, though single readings can be large or run the other way.

Experiment: Viability qHTS for spleen associated tyrosine kinase inhibitor (SYKi) drug resistant MV4-11 cells (AID 1963824); also: nearly all actives have a fitted effect of over 35% in size
Details: SYKi-resistant MV4-11 viability, CellTiter-Glo, 72 h; series mostly up to 45 µM; viability, % of control: at the top concentration
In short: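 SYK-inhibitor-resistant MV4-11 AML cells were seeded at 500 per well onto compound and cultured 72 hours (37 °C, 5% CO2). CellTiter-Glo was then added, and after 10 min at room temperature, luminescence gave viability.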
Potency is read from the fitted curve at half-maximal effect.

Compound | Potency | viability, % of control
CC(C)(C(=O)O)c1ccc(C(O)CCCN2CCC(C(O)(c3ccccc3)c3ccccc3)CC2)cc1 (stereo not given) | inactive | 
O=C(OCC1(COC(=O)c2cccnc2)CCCC(COC(=O)c2cccnc2)(COC(=O)c2cccnc2)C1O)c1cccnc1 |  | 78.4%
O=c1oc2c(C3OCCCO3)c(O)ccc2c2c1CNCC2 | 11.8 µM (active) | 
OC[C@H]1O[C@@H](S[C@@H]2O[C@H](CO)[C@H](O)[C@H](n3cc(-c4cccc(F)c4)nn3)[C@H]2O)[C@H](O)[C@@H](n2cc(-c3cccc(F)c3)nn2)[C@H]1O |  | 90.7%
NS(=O)(=O)c1cc2c(cc1Cl)NC(CC1CCCC1)NS2(=O)=O (stereo not given) |  | 121%
COc1cc2c(cc1OC)CN(CCc1ccc(-n3nnc(-c4cc(OC)c(OC)cc4NC(=O)c4cc(=O)c5ccccc5o4)n3)cc1)CC2 |  | 98% [at 0.588 µM]
CC1(C)OC2=C(C(=O)c3ccccc3C2=O)[C@H](NCc2ccccc2)[C@@H]1O | 2.63 µM (active) | 
Nc1ccc(C(=O)O)c(O)c1 |  | 71.9%
C[C@@H]1N=C(N)NC(N(C)C)=N1 | inactive | 
CN1CCC[C@@H]1c1cccnc1 |  | 94%
CC(=O)OCC(=O)[C@@]12OC(C)(C)O[C@@H]1C[C@H]1[C@@H]3C[C@H](F)C4=CC(=O)C=C[C@]4(C)[C@@]3(F)[C@@H](O)C[C@@]12C |  | 65.1%
O=C(Nc1ccnc(NC(=O)C2CC2)c1)c1c(Cl)cccc1Cl | 4.68 µM (active) | 
Cc1cc(OCc2nnc(SC3CCCC3)n2-c2cccnc2)ccc1-c1ccc(S(C)(=O)=O)cc1 | 0.116 µM (active) | 
CCc1cc2c(cc1N1CCC(N3CCOCC3)CC1)C(C)(C)c1[nH]c3cc(C#N)ccc3c1C2=O | 0.632 µM (active) | 
NS(=O)(=O)c1cc2c(cc1Cl)NC(C1CC3C=CC1C3)NS2(=O)=O (stereo not given) |  | 81.9%
CC(C)C[C@H](NC(=O)[C@H](Cc1ccccc1)NC(=O)OCc1ccccc1)C(=O)C=O | 20.9 µM (active) | 
CCC1NC(=O)c2cc(S(N)(=O)=O)c(Cl)cc2N1 (stereo not given) |  | 81.9%
COc1cc2nccc(Oc3ccc(NC(=O)c4cn(C(C)C)c(=O)n(-c5ccc(F)cc5)c4=O)cc3F)c2cc1OC | 0.468 µM (active) | 
O=C1NC(=O)/C(=C/c2ccc3nccc(-c4ccncc4)c3c2)S1 | 820 nM (active) and 525 nM (active) | 
O=C1Nc2nc(-c3c(O)cccc3OCC3CC3)cc([C@@H]3CCCNC3)c2CO1 | 4.11 µM (active) and 5.25 µM (active) | 

Compound | Potency | viability, % of control
CN[C@H]1CC[C@@H](c2ccc(Cl)c(Cl)c2)c2ccccc21 | 7.42 µM (active) | 
CCC(=O)NC[C@H](Cc1ccc(OCCc2nc(-c3ccccc3)oc2C)cc1)N/C(C)=C\C(=O)c1ccc(C(F)(F)F)cc1 | 11.8 µM (active) | 
O=C(c1ccc(F)c(F)c1Nc1ccc(I)cc1F)N1CC(O)([C@@H]2CCCCN2)C1 | 231 nM (active) and 296 nM (active) | 
NC[C@@](O)(c1ccc(Cl)cc1)c1ccc(-c2cn[nH]c2)cc1 | 3.26 µM (active) and 6.61 µM (active) | 
CC1=C2C[C@H]3[C@@H](CC[C@@H]4C[C@H](NS(C)(=O)=O)CC[C@@]43C)[C@@H]2CC[C@@]2(C1)O[C@@H]1C[C@H](C)CN[C@H]1[C@H]2C | 4.68 µM (active) | 
COc1ccc(-c2cc(=O)c3c(O)cc(O[C@@H]4O[C@H](CO[C@@H]5O[C@@H](C)[C@H](O)[C@@H](O)[C@H]5O)[C@@H](O)[C@H](O)[C@H]4O)cc3o2)cc1O | inactive | 
CCC[C@H](N[C@H]1CCc2cc(F)cc(F)c2C1)C(=O)Nc1cn(C(C)(C)CNCC(C)(C)C)cn1 | 9.2 µM (active) and 6.61 µM (active) | 
O=C(/C=C/c1ccc(Cl)cc1)N1CCC2(CC1)CN(Cc1ccc(Cl)c(Cl)c1)C(=O)O2 | 11.8 µM (active) | 
NC(=O)c1nc(F)c[nH]c1=O | inactive | 
O=C(O)COC(=O)Cc1ccccc1Nc1c(Cl)cccc1Cl |  | 75%
COc1cc(N2CCC(N)CC2)ccc1Nc1ncc(Cl)c(-c2c[nH]c3ccccc23)n1 | 18.4 nM (active) and 37.2 nM (active) | 
CC(COc1ccccc1)NC(C)C(O)c1ccc(O)cc1 (stereo not given) |  | 66.9%
Cc1ccc2ccc(Cl)cc2n1 |  | 104%
CCCCC1(COC(=O)CCC(=O)O)C(=O)N(c2ccccc2)N(c2ccccc2)C1=O |  | 83.9%
CN1CCC(c2c(O)cc(O)c3c(=O)cc(-c4ccccc4Cl)oc23)C1CO (stereo not given) | 0.59 µM (active) | 
CN(C)CCCSc1ccccc1NC(=O)/C=C/c1ccccc1 |  | 63.8%
C=CC(=O)Nc1cccc(Nc2nc(Nc3ccc(OCCOC)cc3)ncc2F)c1 | 0.651 µM (active) | 
CCCCCCCCCCCCCCCCCC(=O)OCC(O)CO (stereo not given) |  | 79.4%
COc1ccc(N2C(=O)N(c3c(C)cccc3Cl)Cc3cnc(Nc4ccc(C5CCN(C)CC5)cc4OC)nc32)nc1 | 1.48 µM (active) | 
Cc1ccc(S(=O)(=O)Nc2cc(-c3ccc(C#N)s3)ccc2C)cc1 | 0.0332 µM (active) | 
